# DUX4 inh – blocks DUX4-driven transcriptional activation; activity change, negative = inhibition, % (test concentration not listed); 37,000 compounds, 0.8% hits; 293T-iDUX4 ZSCAN4-Gaussia luciferase reporter, 24 h; stronger effect = lower value;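 active means mean inhibition of at least 10% in the main channel, exceeding the control channel by a set limit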;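 further: 0% = median of neutral control wells and -100% = median of positive control wells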
# The depositor's hits bear a star; ! = not active in a repeat. This is one part of a sample in which hits are shown more often than they occur.
SMILES,DUX4 inh
O=C(c1cccc(F)c1)N1CC[C@@H]2[C@H](CO)Nc3ccc(-c4ccccc4F)cc3[C@@H]21,-31.8*
CN1C(=O)c2cc(NC(=O)Cc3ccccc3)ccc2OC[C@H]2O[C@H](CC(=O)O)CC[C@@H]21,-1.5
OC[C@H]1[C@@H](c2ccc(-c3cccc(F)c3)cc2)[C@@H]2CN(Cc3cncnc3)CCCCN12,13.9
CN1c2ccc(Br)cc2[C@H]2[C@H](CCN2C(=O)c2cccc(F)c2)[C@@H]1CO,-3.9
O=C1CCC(=O)N[C@H](c2ccc(F)cc2)C/C=C\C[C@@H](c2ccc(F)cc2)N1,0.9
COc1ccc(S(=O)(=O)Nc2ccc3c(c2)C(=O)N([C@@H](C)CO)C[C@H](C)[C@@H](CN(C)C(=O)c2ccncc2)OCCCC[C@H](C)O3)cc1,-2.1
C[C@@H]1CN([C@H](C)CO)C(=O)CCCn2cc(nn2)CO[C@@H]1CN(C)Cc1ccc(C(=O)O)cc1,-1.6
CN1c2ccc(-c3cccc(F)c3)cc2[C@H]2[C@H](CCN2C(=O)c2ccccc2F)[C@H]1CO,-45.1*
COc1ccc(C#Cc2ccc([C@H]3[C@H](CO)N4CCCCN(C)C[C@@H]34)cc2)cc1,-26.2*
COc1ccc(C[C@@H]2CCn3cc(nn3)COCCNC2=O)cc1,-3.9
COc1cccc(S(=O)(=O)Nc2ccc3c(c2)[C@H]2C[C@@H](CC(=O)NCc4ccccc4F)O[C@@H](CO)[C@H]2O3)c1,2.4
C[C@H](CO)N1C[C@H](C)[C@@H](CN(C)Cc2ccncc2)OCc2ccccc2-c2c(n(C)c3ccccc23)C1=O,10.9
C(=C\c1ccc(C2[C@H]3CNC[C@@H]2N3Cc2cncnc2)cc1)/c1ccccc1 (stereo partly drawn),4.4
CO[C@@H]1CN(C)C(=O)c2cc(NC(=O)C3CCCC3)ccc2OC[C@@H](C)N(C(=O)CC2CC2)C[C@@H]1C,6.4
COc1ccc(C#Cc2ccc([C@@H]3[C@@H](CO)N4CCCCN(Cc5ccncc5)C[C@@H]34)cc2)cc1,-45.3*
COc1ccccc1C#Cc1ccc2c(c1)[C@@H]1NCC[C@@H]1[C@H](CO)N2,-22.5*
O=C(C[C@H]1C[C@H]2c3cc(NC(=O)NC4CCCC4)ccc3O[C@H]2[C@@H](CO)O1)NCCN1CCCCC1,2.4
OC[C@@H]1[C@H](c2ccc(-c3cccc(F)c3)cc2)[C@H]2CN(Cc3cncnc3)CCCCN12,6.4
OC[C@@H]1[C@H](c2ccc(C#CC3(O)CCCC3)cc2)[C@H]2CN(Cc3ccncc3)CCCCN12,2.5
C[C@@H]1CN([C@@H](C)CO)S(=O)(=O)c2ccc(-c3ccccc3F)cc2O[C@H]1CN(C)C(=O)C1CC1,-0.3
O=C(C[C@@H]1CC[C@H](NC(=O)Nc2ccc(F)cc2)[C@H](CO)O1)NCCN1CCCC1,1.5
C[C@H]1CN([C@@H](C)CO)C(=O)c2c(c3ccccc3n2C)-c2ccccc2CO[C@H]1CN(C)C,5.8
N#C[C@H]1[C@@H](c2ccc(C#CC3CC3)cc2)[C@H](CO)N1S(=O)(=O)c1ccccc1,1.6
C[C@H]1CN([C@@H](C)CO)C(=O)c2ccccc2-c2ccccc2CO[C@H]1CN(C)Cc1ccc(O)cc1,4.4
O=C(Nc1cccc(F)c1)N1CC(=O)N2[C@H](CO)[C@@H](c3ccc(C#CCC4CCCC4)cc3)[C@@H]2C1,-1.8
SMILES,DUX4 inh
CC(=O)N1CC2(C1)[C@@H](c1ccccc1)[C@@H](CO)N2Cc1cccc(Cl)c1,0.2
COc1ccccc1CN1[C@H](CO)[C@H](c2ccccc2)C12CN(C(C)=O)C2,3.4
OC[C@H]1[C@@H](c2ccc(-c3cccc(F)c3)cc2)[C@H]2CN(CCC(F)(F)F)CCCCN21,-47.1*
COc1ccccc1CN(C)C[C@H]1OCc2ccccc2-c2c(n(C)c3ccccc23)C(=O)N([C@H](C)CO)C[C@H]1C,-2.8
O=S(=O)(c1ccc(-c2ccccc2)cc1)N1[C@@H]2CNC[C@H]1C2c1ccc(-c2ccccc2)cc1 (stereo partly drawn),8.9
COc1ccc(C#Cc2cccc(-c3nc(C(=O)N4CCN(C)CC4)cc4c3[C@@H](CCO)N(S(=O)C(C)(C)C)C4)c2)cc1OC (stereo partly drawn),-0.1
CN(C)C(=O)c1ccc(-c2ccc(C3[C@@H]4CN(S(=O)(=O)Cc5ccccc5)C[C@H]3N4)cc2)cc1 (stereo partly drawn),4.7
O=C(C[C@H]1C[C@@H]2c3cc(NS(=O)(=O)c4ccc(F)cc4)ccc3O[C@@H]2[C@@H](CO)O1)N1CCCCC1,-4.1
COc1cc(CN2CC3(CCN(C(=O)Nc4cccc(F)c4)CC3)c3c(n(C)c4cc(OC)ccc34)[C@H]2CO)cc(OC)c1,-37.0*
C[C@H](CO)N1C[C@H](C)[C@H](CN(C)Cc2ccc(C(F)(F)F)cc2)OCCCC[C@H](C)Oc2ccc(NC(=O)CCCN(C)C)cc2C1=O,0.6
C[C@H]1CN([C@@H](C)CO)C(=O)c2c(c3ccccc3n2C)-c2ccccc2CO[C@@H]1CN(C)Cc1ccc(Cl)c(Cl)c1,-49.0*

# Screens as filed in PubChem BioAssay.
